Test results as given in PubChem BioAssay AID540308 (The Scripps Research Institute Molecular Screening Center, 2011).
Hit rate of the full screen: of about 360,000 compounds, about 3,500 (0.97%) were called active.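 Rule for the calls: active = activation above a per-plate cutoff, the mean activation of sample wells on that plate plus 3 SD (cut at about 8% in these data); inactive = the rest.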 The list comes from a sample in which actives are over-represented; it also holds similar structures and randomly drawn compounds.

Biological target: Melanocortin receptor 4 (Homo sapiens) (UniProt P32245)
Assay: activators of MC4R beta-arrestin recruitment – cell-based, luminescence, agonist arm of biased-ligand search, primary screen (AID 540308)
Details: U2OS MC4R beta-arrestin complementation, at 8.9 µM, active compounds read high, percent of melanotan II response, DMSO zero

Melanocortin receptor 4 (Homo sapiens), sequence (P32245 whole entry, looked up): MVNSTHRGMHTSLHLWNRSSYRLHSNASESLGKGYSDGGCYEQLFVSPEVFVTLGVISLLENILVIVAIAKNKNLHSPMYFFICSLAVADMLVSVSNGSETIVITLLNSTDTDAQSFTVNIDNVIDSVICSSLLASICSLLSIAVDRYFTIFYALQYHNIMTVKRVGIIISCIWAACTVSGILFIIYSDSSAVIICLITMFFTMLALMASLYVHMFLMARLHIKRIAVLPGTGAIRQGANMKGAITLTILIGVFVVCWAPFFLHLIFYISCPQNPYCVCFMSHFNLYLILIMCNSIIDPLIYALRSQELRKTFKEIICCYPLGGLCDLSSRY

activation, inactive:
COc1ccc(-n2nnnc2SCC(=O)NCc2cccs2)cc1 -3.21%
COc1ccccc1NC(=O)Nc1nc(CC(=O)Nc2ccccc2F)cs1 -1.3%
Cc1ccc2[nH]cc(CCNC(=O)c3ccc([N+](=O)[O-])cc3)c2c1 -2.01%
CCc1ccc2c(c1)NC(=O)C2(C)Cc1ccc(OC(F)(F)F)cc1 (stereo unspecified) -0.4%
Cc1ccc(COc2ccc(C(=O)NN)cc2)cc1 6.84%
CC(=O)Nc1cc(-c2ccc(N3CCN(C)CC3)cc2)cn2c(-c3ccc(F)cc3)cnc12 0.23%
Cc1ccc(NC(=O)c2ccco2)cc1 -2.18%
COc1cccc2cc(-c3cc(=O)oc4cc(C)c(O)cc34)oc12 1.6%
COc1ccccc1CNc1nc(Nc2ccccc2Cl)c2sccc2n1 0.15%
Cc1ccc(C)c(C(O)c2ncc(-c3cccc4ccccc34)[nH]2)c1 (stereo unspecified) -2.84%
Cc1ccc(C)c(N2CCN(S(=O)(=O)c3c(C)[nH]c(C)c3C(=O)N3CCCC3)CC2)c1 -0.89%
Cc1cc(-c2nc(C)c(-c3nnc(SCC(=O)Nc4ccccc4)n3C)s2)no1 -2.39%
CCCN=C1N(C)C[C@@H]2[C@@H]3C(=O)N(Cc4ccccc4)C(=O)[C@@H]3[C@](C)(C(=O)OC)N12 -1.43%
COc1ccc(C(=O)N2CCCCC2c2cc(C(=O)Nc3ccc(F)c(Cl)c3)no2)cc1 (stereo unspecified) 2.26%
CC1=C(C/C=C(\C)CCCC(C)CCCC(C)CCCC(C)C)C(=O)c2ccccc2C1=O (stereo unspecified) -1.56%
CC1(C(=O)N/N=C/c2cc3c(cc2Br)OCO3)CC1(Br)Br (stereo unspecified) -3.59%
CCc1nc2ccc(C(=O)N3CCN(S(=O)(=O)CC)CC3)cn2c1N(C=O)CCC(C)C -1.41%
COc1ccc(Br)c(Cn2c(C)c(C(=O)NCc3cccs3)sc2=O)c1 0.68%
CC1(C(=O)NCc2ccc(F)c(F)c2)Cc2c(-c3ccc4c(c3)OCO4)ccnc2O1 (stereo unspecified) -2.86%
COc1ccc(NC(=O)C2Cc3c(-c4ccc5c(c4)OCO5)ccnc3O2)cn1 (stereo unspecified) 2.24%
CC(=O)N(CN1C(=O)C2CC=CCC2C1=O)c1cccc(Cl)c1 (stereo unspecified) -0.75%
N#Cc1ccccc1CN1C(=O)S/C(=C/c2cccn2-c2cccc(C(=O)O)c2)C1=O 1.23%
O=C(NCc1ccc(F)cc1)c1cc(C2CCCCN2C(=O)C2CCCCC2)on1 (stereo unspecified) -0.53%
CC(C)Oc1cc(F)ccc1-c1cc(C(=O)Nc2cccc(Cl)c2)[nH]n1 0.52%
O=C(Nc1ccc(S(=O)(=O)Nc2nccs2)cc1)c1cc(-c2ccncc2)nc2ccccc12 1.73%
O=CNc1cc(-c2ccc(C(=O)N3CCOCC3)cc2)cn2c(-c3ccc(F)cc3)cnc12 0.33%
COc1ccc(OC)c(C(O)c2ncc(-c3cccc(C(F)(F)F)c3)[nH]2)c1 (stereo unspecified) -1.84%
CCN1CCC(O)(/C=C/c2ccc(C)cc2)C(C(=O)/C=C/c2ccc(C)cc2)C1 (stereo unspecified) -1.73%
CCCCC(=O)N(C)c1c(CC)nc2c(OCc3ccc(S(C)(=O)=O)cc3)cccn12 0.14%
CC(CNc1ccc([N+](=O)[O-])cc1)NC(=O)c1ccccc1Br (stereo unspecified) 0.96%
CSc1ccccc1OCc1cc(C(=O)N2C[C@H]3CC[C@H]2C3)no1 -3.22%
CC(Oc1ccc(Br)cc1)C(=O)NCC(c1ccco1)N1CCCCC1 (stereo unspecified) 0.14%
CC1(C(=O)Nc2cccc3c2CCCC3)CCN1C(=O)C1(c2ccccc2)CC1 (stereo unspecified) 1.08%
COc1cccc(CNc2nc(NCc3cccs3)nc3ccsc23)c1 -1.2%
O=C(CN1CCN(Cc2ccccc2)CC1)NC(c1ccccc1)c1ccccc1 1.85%
C[C@H](NC(=O)[C@@H]1Cc2ccccc2CN1C(=O)OC(C)(C)C)C(=O)NC1CCCC1 -3.11%

activation, active:
COc1cccc(-c2cnc3c(NC(C)=O)cc(-c4cc(F)ccc4OC)cn23)c1 29.8%
COc1ccc2nc(NC(=O)c3ccc(Br)s3)sc2c1 16.2%
Oc1ccccc1N1CCN(c2ncnc3sc(-c4ccccc4)cc23)CC1 14.4%
CCOC(=O)c1ccc(NC(=O)c2nc[nH]c2C(=O)NCc2ccccc2)cc1 8.44%
COCCNc1nc(Nc2ccccc2Cl)c2sc(-c3ccccc3)cc2n1 10.6%
CCCCNc1c(-c2cccc(Sc3ccc(OC)cc3)c2)nc2ccccn12 13.9%
COc1ccc(NC(=O)c2cc(-c3ccc(C)o3)nc3ccccc23)cc1 9.46%
Cc1nc(-c2nnc(SCC(=O)Nc3cc(C(F)(F)F)cc(C(F)(F)F)c3)n2C)cs1 10.2%
Cc1ccc([C@H]2C[C@H](O)[C@@H](n3cc(COC(=O)c4ccccc4)nn3)CN2C(=O)C2CCCCC2)cc1 9.82%
CCCOc1ccc(C(=O)C(CCC(CNCC)C(=O)c2ccc(OCCC)cc2)CNCC)cc1 (stereo unspecified) 24.6%
